MITF inh: MITF inhibitors, primary screen, biochemical, AlphaScreen, human | Microphthalmia-associated transcription factor (Homo sapiens), O75030 | AlphaScreen MITF homodimerization, bead proximity signal | inhibition, % at 2.6 µM | 650,000 tested, 0.91% active; in the data active = inhibition above about 50%
FBW7 activator: FBW7 E3 ligase activators, primary screen, biochemical, AlphaScreen, human; F-box/WD repeat-containing protein 7 (Homo sapiens), Q969H0; AlphaScreen FBW7–phospho-cyclin E peptide binding, activator screen; normalized activity (activation), % at 26.1 µM; 650,000 tested, 0.13% active; AID 1259310, 2017; in the data active = normalized activity above about 1.9%;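 also: purified mutant Fbw7 with reduced substrate affinity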
TEAD-YAP inh: TEAD-YAP interaction inhibition, primary screen, TEAD-YAP interaction inhibitor project, luminescence, HEK-TIYL cells; TEAD-Gal4/YAP UAS-luciferase luminescence; 640,000 tested, 1.4% active; inhibition, % at 9.12 µM; in the data active = inhibition above about 32%
GPR151 activ: activators of human GPR151, primary screen, cell-based, PathHunter beta-arrestin, luminescence. G-protein coupled receptor 151 (Homo sapiens), Q8TDV0. PathHunter beta-arrestin GPR151 cells. activation, % at 11.2 µM. 650,000 tested, 1% active. AID 1508602, 2020; in the data active = activation above about 4.9%
Target sequence (Q8TDV0 whole entry, looked up): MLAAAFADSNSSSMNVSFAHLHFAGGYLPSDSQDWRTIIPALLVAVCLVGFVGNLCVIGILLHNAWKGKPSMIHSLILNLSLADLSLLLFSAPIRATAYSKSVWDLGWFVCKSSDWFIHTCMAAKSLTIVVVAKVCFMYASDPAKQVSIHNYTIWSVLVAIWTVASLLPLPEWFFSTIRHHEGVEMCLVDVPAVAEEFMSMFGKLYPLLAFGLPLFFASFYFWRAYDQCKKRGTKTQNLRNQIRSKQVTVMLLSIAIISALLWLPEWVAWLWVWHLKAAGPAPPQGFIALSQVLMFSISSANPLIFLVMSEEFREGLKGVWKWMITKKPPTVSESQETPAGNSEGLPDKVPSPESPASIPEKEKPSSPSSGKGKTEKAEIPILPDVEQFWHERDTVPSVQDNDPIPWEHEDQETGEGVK
Each line names hits and unclear results; the compound was inactive in the other large screens; ! = not active in a repeat. The list is not random: actives were taken first. Their share in the collection is about 3.5%.

N#CC1=C(N)Oc2cc(N)ccc2C1c1ccc(Br)cc1 (stereo not drawn)	none
CCOc1cc(/C=C2/C(=N)N3C=CSC3=NC2=O)ccc1OCCCOc1ccccc1OC	none
Cn1nccc1Nc1nc(NC2CC2)c2ncn(-c3ccccc3)c2n1	TEAD-YAP inh 40
CCOc1ccc(-c2cn3c(CC(=O)N4CCCCC4CC)csc3n2)cc1 (stereo not drawn)	none
CCN(CC)c1ccc2cc(N3C(=O)CCC3=O)c(=O)oc2c1	TEAD-YAP inh 62.1
COc1cccc(N2CCN(C(=O)c3ccc(CS(=O)c4ccc(C)cc4)o3)CC2)c1 (stereo not drawn)	TEAD-YAP inh 63
O=c1[nH]cccc1-c1nc2ccc(Cl)cc2s1	TEAD-YAP inh 78.2
O=C(CCl)N=c1sccn1Cc1ccccc1Cl	TEAD-YAP inh 39
NC(=O)c1[nH]ncc1Nc1nccc(-c2ccccc2)n1	none
O=C(CCc1nnc(CCc2c[nH]c3ccccc23)o1)NC1CCc2ccccc21 (stereo not drawn)	none
COc1ccc(-c2coc3cc(O)cc(O)c3c2=O)cc1	TEAD-YAP inh 37!
COc1ccc(CN2CCN(C3CCCC(C)C3)CC2)c(OC)c1 (stereo not drawn)	none
Cc1ccc(C#N)c(SCC(=O)Nc2ccccc2C(=O)O)n1	TEAD-YAP inh 33
CC(Nc1ncnc2ccccc12)c1ccccc1 (stereo not drawn)	TEAD-YAP inh 56.0
COc1ccc2oc(=O)c(C(=O)NCCN3CCOCC3)cc2c1	none
Cc1ccc(-n2cc(-c3ccccc3)c3c(NC(C)C)ncnc32)cc1	none
Cn1c(=O)c2[nH]c(Nc3cccc(C(F)(F)F)c3)nc2n(C)c1=O	TEAD-YAP inh 44.6
N#CC1=C(N)N(c2ccc(F)cc2)C2=C(C(=O)CCC2)C1c1ccc(F)cc1 (stereo not drawn)	none
O=C(NCCc1nc(-c2ccccc2)cs1)c1cccc(C(=O)NCCc2nc(-c3ccccc3)cs2)c1	TEAD-YAP inh 48
O=C(Nc1ccc2c(c1)OCO2)c1ccccc1SCC(=O)N1CCc2ccccc21	TEAD-YAP inh 36
O=C(Nc1ccccc1)c1ccccc1OS(=O)(=O)c1ccc([N+](=O)[O-])cc1	none
COc1cc(S(=O)(=O)Nc2cccc(C)n2)ccc1Br	none
COc1ccc(NC(=O)C2CCCN(CCCc3ccccc3)C2)cc1OC1CCCC1 (stereo not drawn)	none
Cc1cc(OCC(=O)Nc2c(C)nn(Cc3ccc(F)cc3)c2C)ccc1[N+](=O)[O-]	TEAD-YAP inh 54
Cc1ccc(OC(=O)c2sc3ncn(Cc4ccccc4Cl)c(=O)c3c2C)cc1	none
O=C(NC1(c2ccccc2)CC1)c1cc(COc2ccc3ncccc3c2)on1	TEAD-YAP inh 58.4
NC(=O)c1c(Cl)nc(Cl)c([N+](=O)[O-])c1Cl	TEAD-YAP inh 98.2
CCCCc1ccc(-c2nc(Nc3ccc(OCc4ccccc4)cc3)c3ccccc3n2)cc1	TEAD-YAP inh 34.7
Cc1noc(/C=C/c2ccco2)c1S(=O)(=O)N1CCC(C(=O)Nc2nccs2)CC1	MITF inh 58
O=C(CSc1nc2ccccc2o1)N/N=C/c1ccc(Cl)cc1	none
CCCOC(=O)C1=C(C)NC2=C(C(=O)CC(c3ccc(OC)c(OC)c3)C2)C1c1cccc(C)c1 (stereo not drawn)	TEAD-YAP inh 33
Cc1c(C#N)c2ccc(O)c(CN(C)C)c2n1-c1ccccc1	none
CC1(c2csc(Nc3ccccc3Cl)n2)CCC(=O)O1 (stereo not drawn)	TEAD-YAP inh 35
CC(=O)NC1=C(N(C)C)C(=O)c2ccccc2C1=O	none
O=C(Cc1ccc(-n2cccc2)cc1)NCc1cccs1	TEAD-YAP inh 45
CCC(C)NC(=O)CSc1nc2n[nH]c(C)c2c(=N)n1-c1cccc(C)c1 (stereo not drawn)	none
COc1ccc(C(=O)CSc2nc3scc(-c4ccccc4)c3c(=O)n2-c2ccccc2)cc1OC	FBW7 activator 1.9
Cn1cccc1/C=C1\CCc2ccccc2C1=O	TEAD-YAP inh 64
O=C(NC1CCN(Cc2ccccc2)CC1)c1ccc2nc(NCc3ccc4c(c3)OCO4)sc2c1	none
COc1cccc(C(=O)NC(c2ccccc2OC)c2cc(Cl)c3cccnc3c2O)c1 (stereo not drawn)	TEAD-YAP inh 41
O=C(OCC(=O)N1c2ccccc2Sc2ccccc21)C1CC1	none
O=C(CN1CCC(N2CCCCC2)CC1)N(c1ccccc1)c1ccc(O)cc1	none
Cc1c(C(=O)NCc2cccnc2)oc2ccc3c(c12)C(=O)CC1(CCCC1)O3	TEAD-YAP inh 40
Cc1cnc(Nc2ccc3ncccc3c2)nc1Nc1ccc(N2CCOCC2)cc1	TEAD-YAP inh 47.1
CN(C)S(=O)(=O)c1ccc(S(=O)(=O)NCc2ccncc2)cc1	TEAD-YAP inh 43
COc1ccc(Nc2cc(C)nc(N3CCN(Cc4ccc5c(c4)OCO5)CC3)n2)cc1	none
Cc1ccccc1CN1CCN(C=O)CC1	none
Brc1cccc(/C=N/Nc2ncnc3nc[nH]c23)c1	TEAD-YAP inh 57
COc1ccc(-c2nc(NCCc3ccc(O)cc3)c3ncn(-c4ccccc4)c3n2)cn1	TEAD-YAP inh 47
COc1ccc(NC(=O)c2cnc(N3CCN(c4ncccn4)CC3)c3ccccc23)c(OC)c1	TEAD-YAP inh 50.3
Nc1c(C(=O)N2CCOCC2)sc2nc3c(cc12)CCCC3	none
CC(=O)c1cccc(NC(=O)CSc2nnc3c4ccccc4n(CCc4ccccc4)c3n2)c1	TEAD-YAP inh 40
COc1ccc(S(=O)(=O)NCCNc2nc(C)cc(N(C)C)n2)c(OC)c1	TEAD-YAP inh 32.3
Cc1cc(NS(=O)(=O)c2ccc(NC(=O)CC3CCCC3)cc2)nc(C)n1	none
CC1CN(C2CCN(Cc3cc(Br)ccc3O)CC2)CC(C)O1 (stereo not drawn)	MITF inh 70
COc1ccccc1/C=C1\C(=O)ON=C1C	MITF inh 71
CC1CN(Cc2cc(Cl)c3cccnc3c2O)CC(C)O1 (stereo not drawn)	MITF inh 56
CCS(=O)(=O)N1CCN(S(=O)(=O)c2ccccc2[N+](=O)[O-])CC1	none
COc1ccc(CN2CCN(Cc3ccccc3Br)CC2)cc1OC	none
CN(C)c1nc2c(=O)[nH]c(N)nc2n1[C@@H]1OC(CO)C(O)C1O (stereo partly drawn)	none
c1ccc2cc(CN3CCN(Cc4c[nH]c5ccccc45)CC3)ccc2c1	none
COc1ccc(CCNC(=O)CNC(=O)c2nn(-c3ccc(OC)c(OC)c3)c(=O)c3ccccc23)cc1OC	TEAD-YAP inh 40
CC(=O)Nc1ccc(Nc2nc(Nc3ccccn3)nc3c2ncn3-c2ccccc2)cc1	TEAD-YAP inh 55.6
CCOc1ccc(CNC(=O)Cn2c3ccccc3c3nc(=O)cc(C)n32)cc1	none
COc1cccn2c(C(=O)N3CCCC3)c(C(F)(F)F)nc12	none
Cc1cccc(-n2c(O)c(C=Nc3ccccc3I)c(=O)[nH]c2=O)c1	none
CC(=O)N(Cc1cc2cccc(C)c2[nH]c1=O)CC1CCCO1 (stereo not drawn)	none
Cc1cnc(Nc2ccncc2)nc1NCc1cccc(C(F)(F)F)c1	TEAD-YAP inh 45.2
CCCN1C(=O)C2C(C(=O)Nc3cc(Cl)cc(Cl)c3)C3C=CC2(O3)C1C(=O)NC1CCCCC1 (stereo not drawn)	none
